Broadly, the Inhibition is the drop in the measured response relative to a control, in per cent.

One experiment concerns Klebsiella pneumoniae. To be noted: Concentration 32 ug.mL-1;; ASSAY_TEST Inhibition of Bacterial Growth; detection method Absorption (OD600); MEDIA CAMHB; plate type 384well; NBS; CORNING #3640; time 18 hr.
For the next experiment, the system named is Candida albicans. As to conditions: Concentration 32 ug.mL-1; ASSAY_TEST Inhibition of Fungal Growth; detection method Absorption (OD530).
The next experiment has as its system Cryptococcus neoformans. As to conditions: Concentration 32 ug.mL-1; ASSAY_TEST Inhibition of Fungal Growth; detection method Resazurin; Absorption (OD600-OD570); plate type 384well; NBS; CORNING #3640.

Measured potencies and affinities stand elsewhere.

With `Cc1nnc2c(=O)n(CC(=O)Nc3ccc(F)cc3)c3ccccc3n12`, the values for the Inhibition with Klebsiella pneumoniae, with Candida albicans and in the experiment on Cryptococcus neoformans were 10.46%, 0.41% and -6.03%, respectively.

For `O=c1n(Cc2nc(-c3ccc(Cl)cc3)no2)nc2ccc(-c3ccccc3)nn12`, the values for the Inhibition in the experiment with Klebsiella pneumoniae, in the experiment on Candida albicans and in the experiment on Cryptococcus neoformans were 13.55%, 2.36% and -20.52%, respectively.

In the case of `CCc1cccc(NC(=O)Cn2nc3nc(N4CCCCCC4)ccn3c2=O)c1`, the Inhibition in the experiment with Klebsiella pneumoniae is recorded as 14.42%; in the experiment on Candida albicans, 0.8%; with Cryptococcus neoformans it was -9.37%.

Consider `COC(=O)c1cccc(NC(=O)Cn2nc3c(SCc4ccc(Cl)cc4)nccn3c2=O)c1`, for which the Inhibition in the experiment on Klebsiella pneumoniae was 6.22%; with Candida albicans, 27.78%; with Cryptococcus neoformans it was -15.7%.

Regarding `N#CCn1nc2n(Cc3ccc(F)cc3)c(=O)c3ccccc3n2c1=O`, the Inhibition in the experiment on Klebsiella pneumoniae is on record as 3.36%; in the experiment on Candida albicans, 3.09%; with Cryptococcus neoformans it was -7.73%.

Consider `COc1ccc(NC(=O)Cn2nc3c4cc(-c5ccc(Cl)cc5)nn4ccn3c2=O)c(OC)c1`, for which the results for the Inhibition in the experiment with Klebsiella pneumoniae, in the experiment on Candida albicans and in the experiment on Cryptococcus neoformans were 16.21%, 1.15% and -23.56%, respectively.

Take `Cc1cccc(C)c1NC(=O)CSc1nc2ccccc2n2c(C)nnc12`: the Inhibition with Klebsiella pneumoniae is 9.22%; in the experiment on Candida albicans it was 0.67%; with Cryptococcus neoformans, -4.49%.

On to `CC1CC(C)CN(c2nccn3c(=O)n(CC(=O)Nc4cccc(C(F)(F)F)c4)nc23)C1` (centres undefined), for which the Inhibition was 12.34% in the experiment with Klebsiella pneumoniae, 1.5% in the experiment on Candida albicans and -9.37% with Cryptococcus neoformans.

As for `COC(=O)c1cccc(NC(=O)Cn2nc3ccc(-c4ccccc4)nn3c2=O)c1`, the Inhibition is recorded as -4.82% in the experiment with Klebsiella pneumoniae, 4.96% in the experiment on Candida albicans and -15.91% in the experiment with Cryptococcus neoformans.

As to `CCc1ccccc1NC(=O)CSc1nnc2c(=O)n(-c3ccccc3)ccn12`, the figures for the Inhibition in the experiment on Klebsiella pneumoniae, in the experiment on Candida albicans and in the experiment on Cryptococcus neoformans were 11.56%, -0.14% and -23.92%, respectively.

On to `O=C(Cn1nc2nc(Nc3ccc(F)cc3)ccn2c1=O)N1CCCc2ccccc21`, for which the values for the Inhibition in the experiment with Klebsiella pneumoniae, in the experiment on Candida albicans and in the experiment with Cryptococcus neoformans were 14.82%, 2.56% and -7.45%, respectively.

With `Cc1nnc2ccc(S(=O)(=O)N(Cc3cc(F)cc(F)c3)c3ccccc3)cn12`, the figures for the Inhibition in the experiment with Klebsiella pneumoniae, in the experiment with Candida albicans and in the experiment with Cryptococcus neoformans were 7.27%, 2.01% and -9.38%, respectively.

As for `CC(C)c1nnc2c(SCC(=O)Nc3ccccc3C(F)(F)F)nc3ccccc3n12`, the Inhibition with Klebsiella pneumoniae is 13.6%; in the experiment on Candida albicans it was 0.36%; with Cryptococcus neoformans, -15.63%.

For the compound `O=C(CSc1nnc2c3cc(-c4ccc(F)cc4)nn3ccn12)NCc1ccccc1`, the figures for the Inhibition in the experiment with Klebsiella pneumoniae, in the experiment with Candida albicans and in the experiment on Cryptococcus neoformans were 0.49%, 0.97% and -18.29%, respectively.

On to `CCOc1ccc(-n2ccn3c(=O)n(CC(=O)Nc4ccc(Br)cc4)nc3c2=O)cc1`, for which the Inhibition in the experiment on Klebsiella pneumoniae is given as 8.93%; in the experiment with Candida albicans, 2.12%; in the experiment with Cryptococcus neoformans, -3.26%.

For the compound `Cc1ccc(Oc2nccn3c(=O)n(CC(=O)Nc4ccccc4Br)nc23)cc1`, the Inhibition is given as 15.36% in the experiment with Klebsiella pneumoniae, 1.31% with Candida albicans and -18.92% with Cryptococcus neoformans.

On to `Cc1cc(NC(=O)CSc2nc3ccccc3n3cnnc23)ccc1Br`, for which the values for the Inhibition with Klebsiella pneumoniae, in the experiment with Candida albicans and with Cryptococcus neoformans were 14.4%, 4.71% and -40.95%, respectively.

Turning to `CCCCOc1ccc(-c2cc3c4nnc(SCC(=O)Nc5c(C)cccc5C)n4ccn3n2)cc1`, the Inhibition in the experiment with Klebsiella pneumoniae is given as 2.94%; with Candida albicans it was 28.25%; in the experiment on Cryptococcus neoformans it was -13.35%.

In the case of `Cc1cc(NC(=O)Cn2c(=O)c3nnc(C(C)C)n3c3ccccc32)ccc1Br`, the results for the Inhibition in the experiment with Klebsiella pneumoniae, in the experiment on Candida albicans and in the experiment with Cryptococcus neoformans were 7.01%, 3.1% and -11.52%, respectively.

Take `Cc1ccc(NC(=O)Cn2nc3c(N4CCCC(C)C4)nccn3c2=O)cc1C` (centres undefined): the Inhibition is listed as -5.74% with Klebsiella pneumoniae, 1.72% with Candida albicans and -9.99% with Cryptococcus neoformans.

As to `Cc1cc(C)cc(Nc2nc(C)cc3nn(CC(=O)NC4CCCCC4)c(=O)n23)c1`, the Inhibition is given as 13.04% in the experiment on Klebsiella pneumoniae, 1.39% in the experiment with Candida albicans and -8.46% with Cryptococcus neoformans.

For `COc1ccc(CCn2c(=O)c3sccc3n3c(=O)n(Cc4ccccc4Cl)nc23)cc1OC`, the Inhibition is 5.53% in the experiment on Klebsiella pneumoniae, -1.24% in the experiment on Candida albicans and -27.91% in the experiment with Cryptococcus neoformans.

With `Cc1ccc(Cl)cc1NC(=O)CSc1nnc2ccc(C(=O)Nc3cccc(F)c3)cn12`, the Inhibition is 3.53% with Klebsiella pneumoniae, 4.15% with Candida albicans and -1.38% with Cryptococcus neoformans.

For the compound `Cc1ccc(CNC(=O)Cn2nc3ccc(SCc4ccc(Cl)cc4)nn3c2=O)cc1`, the values for the Inhibition in the experiment on Klebsiella pneumoniae, in the experiment on Candida albicans and in the experiment with Cryptococcus neoformans were 9.12%, 20.24% and -27.26%, respectively.

In the case of `O=C(Cn1nc2c3cc(-c4ccccc4)nn3ccn2c1=O)N1CCCc2ccccc21`, the Inhibition was 12.97% in the experiment on Klebsiella pneumoniae, -0.58% with Candida albicans and -23.31% with Cryptococcus neoformans.

With `O=C(CSc1nnc2c(=O)n(-c3ccccc3)ccn12)Nc1ccc2c(c1)OCO2`, the Inhibition is given as 8.73% in the experiment with Klebsiella pneumoniae, 0.46% with Candida albicans and -18.26% in the experiment with Cryptococcus neoformans.

On to `Cc1ccc(NC(=O)Cn2nc3c(Oc4ccccc4C)nccn3c2=O)cc1F`, for which the Inhibition in the experiment with Klebsiella pneumoniae is on record as 11.18%; in the experiment on Candida albicans it was -0.61%; with Cryptococcus neoformans it was -11.02%.

For the compound `COc1ccc(-c2cc3c4nnc(SCC(=O)NCc5cccc(OC)c5OC)n4ccn3n2)cc1`, the Inhibition with Klebsiella pneumoniae is listed as 6.86%; in the experiment with Candida albicans it was 0.88%; in the experiment with Cryptococcus neoformans, -15.85%.

These data come from ChEMBL document CHEMBL4513146, “CO-ADD screening of Karazin Kharkiv National University (Ukraine) compounds”.
